# Measured values from the supplement of paper PMC8728848.
# This is one part of a sample in which the strongest signals are shown more often than they occur.
# Legend:
# Test in all cases: glycan array binding signal (z-score within array); higher = stronger binding
# Details in all cases: glycan notation: IUPAC condensed, linker removed
# [1] = biological target: Fuc(a1-2)Gal(b1-3)GlcNAc(b1-2)Man(a1-3)[Fuc(a1-2)Gal(b1-3)GlcNAc(b1-2)Man(a1-6)]Man(b1-4)GlcNAc(b1-4)[Fuc(a1-6)]GlcNAc
# Procedure, shortened: (§1)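 Glycan array data were curated from 3228 arrays in the Consortium for Functional Glycomics database and kept only where the protein sequence was available. Glycan names were converted to IUPAC-condensed notation, and columns mapping to the same glycan were averaged. The binding signal is a within-array Z-score, averaged across arrays of the same protein sequence at different concentrations or buffers and across linkers. Negative Z-scores can be read as non-binding.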
# [2] = biological target: Fuc(a1-2)Gal(b1-4)GlcNAc(b1-3)Gal(b1-4)GlcNAc(b1-2)Man(a1-3)[Fuc(a1-2)Gal(b1-4)GlcNAc(b1-3)Gal(b1-4)GlcNAc(b1-2)Man(a1-6)]Man(b1-4)GlcNAc(b1-4)GlcNAc
# Procedure, shortened: as §1
# [3] = biological target: Fuc(a1-2)[Gal(a1-3)]Gal(b1-3)GlcNAc(b1-6)GalNAc
# Procedure, shortened: as §1
# [4] = biological target: Fuc(a1-2)[Gal(a1-3)]Gal(b1-4)GlcNAc(b1-6)GalNAc
# Procedure, shortened: as §1
# [5] = biological target: Fuc(a1-2)[GalNAc(a1-3)]Gal(b1-4)GlcNAc(b1-2)Man
# Procedure, shortened: as §1
# [6] = biological target: Fuc(a1-2)[GalNAc(a1-3)]Gal(b1-4)GlcNAc(b1-6)GalNAc
# Procedure, shortened: as §1
# [7] = biological target: Fuc(a1-2)[GalNAc(b1-3)]Gal
# Procedure, shortened: as §1
# [8] = biological target: Gal(a1-3)Gal
# Procedure, shortened: as §1
# [9] = biological target: Gal(a1-3)Gal(b1-4)GlcNAc(b1-6)GalNAc
# Procedure, shortened: as §1
# [10] = biological target: Gal(a1-3)Gal(b1-4)[Fuc(a1-3)]GlcNAc(b1-2)Man(a1-3)[Gal(a1-3)Gal(b1-4)[Fuc(a1-3)]GlcNAc(b1-2)Man(a1-6)]Man(b1-4)GlcNAc(b1-4)GlcNAc
# Procedure, shortened: as §1
# [11] = biological target: Gal(a1-3)GalNAc
# Procedure, shortened: as §1
# [12] = biological target: Gal(a1-3)[Gal(a1-4)]Gal(b1-4)GlcNAc
# Procedure, shortened: as §1
# [13] = biological target: Gal(a1-4)Gal(b1-4)Glc
# Procedure, shortened: as §1
# [14] = biological target: Gal(b1-3)GlcNAc(b1-2)Man(a1-3)[Gal(b1-3)GlcNAc(b1-2)Man(a1-6)]Man(b1-4)GlcNAc(b1-4)[Fuc(a1-6)]GlcNAc
# Procedure, shortened: as §1
# [15] = biological target: Gal(b1-3)GlcNAc(b1-6)Gal(b1-4)GlcNAc
# Procedure, shortened: as §1
# [16] = biological target: Gal(b1-3)GlcNAc(b1-6)GalNAc
# Procedure, shortened: as §1
# [17] = biological target: Gal(b1-3)[Fuc(a1-4)]GlcNAc(b1-3)Gal(b1-3)[Fuc(a1-4)]GlcNAc
# Procedure, shortened: as §1
# [18] = biological target: Gal(b1-3)[Neu5Ac(a2-6)]GlcNAc(b1-4)Gal(b1-4)Glc
# Procedure, shortened: as §1
# [19] = biological target: Gal(b1-4)GlcNAc(b1-2)Man(a1-3)[Gal(b1-4)GlcNAc(b1-2)Man(a1-6)][Gal(b1-4)GlcNAc(b1-4)]Man(b1-4)GlcNAc(b1-4)[Fuc(a1-6)]GlcNAc
# Procedure, shortened: as §1
# [20] = biological target: Gal(b1-4)GlcNAc(b1-3)Gal(b1-4)GlcNAc(b1-2)[Gal(b1-4)GlcNAc(b1-3)Gal(b1-4)GlcNAc(b1-6)]Man(a1-6)[Gal(b1-4)GlcNAc(b1-3)Gal(b1-4)GlcNAc(b1-2)Man(a1-3)]Man(b1-4)GlcNAc(b1-4)[Fuc(a1-6)]GlcNAc
# Procedure, shortened: as §1
# [21] = biological target: Gal(b1-4)GlcNAc(b1-3)Gal(b1-4)GlcNAc(b1-3)Gal(b1-4)GlcNAc(b1-2)[Gal(b1-4)GlcNAc(b1-3)Gal(b1-4)GlcNAc(b1-3)Gal(b1-4)GlcNAc(b1-6)]Man(a1-6)[Gal(b1-4)GlcNAc(b1-3)Gal(b1-4)GlcNAc(b1-3)Gal(b1-4)GlcNAc(b1-2)Man(a1-3)]Man(b1-4)GlcNAc(b1-4)[Fuc(a1-6)]GlcNAc
# Procedure, shortened: as §1
# [22] = biological target: Gal(b1-4)GlcNAc(b1-3)Gal(b1-4)GlcNAc(b1-3)Gal(b1-4)GlcNAc(b1-3)Gal(b1-4)GlcNAc(b1-2)[Gal(b1-4)GlcNAc(b1-3)Gal(b1-4)GlcNAc(b1-3)Gal(b1-4)GlcNAc(b1-3)Gal(b1-4)GlcNAc(b1-6)]Man(a1-6)[Gal(b1-4)GlcNAc(b1-3)Gal(b1-4)GlcNAc(b1-3)Gal(b1-4)GlcNAc(b1-3)Gal(b1-4)GlcNAc(b1-2)Man(a1-3)]Man(b1-4)GlcNAc(b1-4)[Fuc(a1-6)]GlcNAc
# Procedure, shortened: as §1
# [23] = biological target: Gal(b1-4)GlcNAc(b1-3)Gal(b1-4)GlcNAc(b1-3)Gal(b1-4)GlcNAc(b1-3)Gal(b1-4)GlcNAc(b1-3)Gal(b1-4)GlcNAc(b1-3)Gal(b1-4)GlcNAc(b1-2)Man(a1-3)[Gal(b1-4)GlcNAc(b1-3)Gal(b1-4)GlcNAc(b1-3)Gal(b1-4)GlcNAc(b1-3)Gal(b1-4)GlcNAc(b1-3)Gal(b1-4)GlcNAc(b1-3)Gal(b1-4)GlcNAc(b1-2)Man(a1-6)]Man(b1-4)GlcNAc(b1-4)GlcNAc
# Procedure, shortened: as §1
# [24] = biological target: Gal(b1-4)GlcNAc(b1-6)[Gal(b1-4)GlcNAc(b1-3)]GalNAc
# Procedure, shortened: as §1
# [25] = biological target: Gal3S(b1-3)GalNAc
# Procedure, shortened: as §1
# [26] = biological target: Gal3S(b1-4)[Fuc(a1-3)]GlcNAc6S
# Procedure, shortened: as §1
# [27] = biological target: GalNAc(b1-3)Gal
# Procedure, shortened: as §1
binder,measurement,setting,value
DC-ASGPR L+GEE (Homo sapiens) (protein) MTRTYENFQYLENKVKVQGFKNGPLPLQSLLQRLRSGPCHLLLSLGLGLLLLVIICVVGFQNSKFQRDLVTLRTDFSNFTSNTVAEIQALTSQGSSLEETIASLKAEVEGFKQERQAGVSELQEHTTQKAHLGHCPHCPSVCVPVHSEMLLRVQQLVQDLKKLTCQVATLNNNGEEASTEGTCCPVNWVEHQDSCYWFSHSGMSWAEAEKYCQLKNAHLVVINSREEQNFVQKYLGSAYTWMGLSDPEGAWKWVDGTDYATGFQNWKPGQPDDWQGHGLGGGEDCAHFHPDGRWNDDVCQRPYHWVCEAGLGQTSQESH,glycan array binding signal (z-score),[1],-0.314
same,glycan array binding signal (z-score),[2],0.538
same,glycan array binding signal (z-score),[3],2.67
same,glycan array binding signal (z-score),[4],-0.492
same,glycan array binding signal (z-score),[5],0.54
same,glycan array binding signal (z-score),[6],3.41
same,glycan array binding signal (z-score),[7],3.61
same,glycan array binding signal (z-score),[8],0.243
same,glycan array binding signal (z-score),[9],3.21
same,glycan array binding signal (z-score),[10],0.091
same,glycan array binding signal (z-score),[11],-0.254
same,glycan array binding signal (z-score),[12],-0.371
same,glycan array binding signal (z-score),[13],-0.702
same,glycan array binding signal (z-score),[14],-0.527
same,glycan array binding signal (z-score),[15],-0.073
same,glycan array binding signal (z-score),[16],3.3
same,glycan array binding signal (z-score),[17],-0.093
same,glycan array binding signal (z-score),[18],-0.382
same,glycan array binding signal (z-score),[19],-0.406
same,glycan array binding signal (z-score),[20],-0.323
same,glycan array binding signal (z-score),[21],0.024
same,glycan array binding signal (z-score),[22],2.52
same,glycan array binding signal (z-score),[23],0.991
same,glycan array binding signal (z-score),[24],-0.432
same,glycan array binding signal (z-score),[25],0.442
same,glycan array binding signal (z-score),[26],0.135
same,glycan array binding signal (z-score),[27],3.04
